In PubChem BioAssay AID2313 (Broad Institute, 2010):
Hit rate of the full screen: of about 22,000 compounds, about 460 (2.1%) were called active. Not shown: some 2% with an inconclusive outcome.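 Rule for the calls: active = mean inhibition across valid replicates above about 65% (limit read from the data); inconclusive = mean under the limit, yet half or more replicates past it; inactive = the rest.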 What follows is part of a selection rich in actives, with near analogues and random picks from the rest.

experiment: Shh-driven Gli reporter inhibition – luminescence, Shh-LIGHT2 cells, Gli-luciferase, primary screen (AID 2313); conditions: 30 h, stronger effect = higher value;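 note: pathway switched on by Shh-conditioned medium diluted 1 in 25 in low serum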

inhibition, inactive:
C1=C(c2cccs2)CC(c2cccs2)=NN=C1c1cccs1 -1.01%, C[C@H]1CN([C@@H](C)CO)C(=O)Cc2cc(NS(=O)(=O)c3cn(C)cn3)ccc2O[C@@H]1CN(C)C(=O)Nc1ccc2c(c1)OCO2 2.02%, C[C@@H]1CN([C@H](C)CO)C(=O)c2cc(NS(=O)(=O)c3ccc(F)cc3)ccc2O[C@H]1CN(C)C(=O)Nc1cccc2ccccc12 -17%, C[C@@H]1CN([C@@H](C)CO)C(=O)c2cc(NC(=O)c3ccncc3)ccc2O[C@@H]1CN(C)Cc1ccncc1 9.73%, Cc1ccc(S(=O)(=O)N(C)C[C@H]2Oc3c(NS(=O)(=O)c4ccc(Cl)cc4)cccc3C(=O)N([C@H](C)CO)C[C@@H]2C)cc1 -17.4%, Cc1ccc(S(=O)(=O)Nc2ccc3c(c2)C(=O)N([C@H](C)CO)C[C@H](C)[C@@H](CN(C)S(=O)(=O)c2cccs2)O3)cc1 -5.89%, C[C@H]1CN([C@@H](C)CO)C(=O)c2cc(NC(=O)Cc3cn(C)c4ccccc34)ccc2O[C@@H]1CN(C)Cc1ccc(Cl)c(Cl)c1 15.9%, COc1cc(/C=C2\Oc3cc(O)cc(O)c3C2=O)ccc1O 3.42%, C[C@@H]1CN([C@H](C)CO)C(=O)Cc2cc(NC(=O)Nc3ccc(C(F)(F)F)cc3)ccc2O[C@H]1CN(C)Cc1ccc(-c2ccccc2)cc1 -14%, COc1ccc(NC(=O)N(C)C[C@@H]2OCCCC[C@@H](C)Oc3ccc(NS(=O)(=O)c4c(C)noc4C)cc3C(=O)N([C@H](C)CO)C[C@@H]2C)cc1 -43%, CNC[C@@H]1Oc2c(NC(=O)Nc3ccc(F)cc3)cccc2C(=O)N([C@@H](C)CO)C[C@@H]1C 15.5%, C[C@@H]1CCCCO[C@H](CN(C)S(=O)(=O)c2ccc(Cl)cc2)[C@@H](C)CN([C@H](C)CO)C(=O)c2cc(NC(=O)Nc3ccc4c(c3)OCO4)ccc2O1 -3.15%, C[C@H]1CN([C@@H](C)CO)C(=O)c2cccc(NS(=O)(=O)c3cccs3)c2O[C@H]1CN(C)C(=O)Nc1ccccc1 26.6%, C[C@@H]1CN([C@H](C)CO)C(=O)c2cccc(NC(=O)Nc3cccc4ccccc34)c2O[C@@H]1CN(C)Cc1ccccc1 0.787%, COc1ccc(CN(C)C[C@H]2Oc3c(NC(=O)C4CC4)cccc3C(=O)N([C@@H](C)CO)C[C@H]2C)cc1 -3.41%, C[C@@H]1CN([C@H](C)CO)C(=O)c2cccc(NS(=O)(=O)c3cn(C)cn3)c2O[C@H]1CN(C)Cc1ccc(C(=O)O)cc1 24.8%, C[C@H](CO)N1C[C@H](C)[C@H](CN(C)CC2CCCCC2)Oc2ccc(NC(=O)C3CCCCC3)cc2C1=O 21.2%, Cc1noc(C)c1NC(=O)Nc1ccc2c(c1)CC(=O)N([C@H](C)CO)C[C@@H](C)[C@@H](CN(C)S(=O)(=O)c1ccc(Cl)cc1)O2 -13.6%, COc1ccc(S(=O)(=O)Nc2ccc3c(c2)CC(=O)N([C@H](C)CO)C[C@H](C)[C@H](CN(C)CC2CC2)O3)cc1 -6.58%, Cc1cc(C)n2nc(-c3ccc(C(C)(C)C)cc3)cc2n1 -92.6%, C=CC1(C)C=C2CCC3C(C)(C)C(O[C@@H]4O[C@@H](CO)[C@H](O)[C@H]4O)CCC3(C)C2CC1O[C@@H]1O[C@H](C)[C@@H](OC)[C@H](O)[C@H]1O (stereo not given in full) -27.2%, C[C@@H]1CN([C@H](C)CO)C(=O)c2cc(NC(=O)CCN3CCOCC3)ccc2O[C@H]1CN(C)Cc1ccc(Oc2ccccc2)cc1 -15%, C[C@@H]1CN([C@H](C)CO)C(=O)c2cccc(NS(=O)(=O)c3ccc(Cl)cc3)c2O[C@H]1CN(C)C(=O)NC1CCCCC1 -17%, C[C@@H]1CN([C@H](C)CO)C(=O)c2cccc(NS(=O)(=O)c3ccc(Cl)cc3)c2O[C@@H]1CN(C)Cc1ccc(Oc2ccccc2)cc1 23.8%, O=C(NCCN1CCCCC1)Nc1cccc(Cl)c1 20.6%, CC(C)NC(=O)N(C)C[C@@H]1Oc2c(NC(=O)c3cnccn3)cccc2C(=O)N([C@@H](C)CO)C[C@@H]1C 2.03%, CCCN(C)C[C@H]1OCCCC[C@@H](C)Oc2ccc(N(C)C)cc2C(=O)N([C@H](C)CO)C[C@@H]1C -12.9%, C[C@@H]1CCCCO[C@@H](CN(C)C(=O)CCC(F)(F)F)[C@@H](C)CN([C@H](C)CO)C(=O)c2cc(NC(=O)Nc3ccccc3)ccc2O1 -0.845%, C[C@@H]1CN([C@H](C)CO)C(=O)c2cccc(NC(=O)NC3CCCCC3)c2O[C@@H]1CN(C)CC1CCCCC1 23.2%, COc1ccc(S(=O)(=O)Nc2cccc3c2O[C@H](CN(C)C(=O)NC(C)C)[C@H](C)CN([C@H](C)CO)C3=O)cc1 4.9%, C[C@@H]1CN([C@@H](C)CO)C(=O)c2cccc(NC(=O)c3nc4ccccc4s3)c2O[C@@H]1CN(C)Cc1ccc(Cl)c(Cl)c1 -17.7%, C[C@H]1CN([C@@H](C)CO)C(=O)c2cccc(NC(=O)C3CC3)c2O[C@@H]1CN(C)S(=O)(=O)c1ccc(F)cc1 -1.67%, O=C1C2CC3CC1CC(C(=O)O)(C3)C2 -15.4%, CC(C)NC(=O)N(C)C[C@H]1Oc2c(NS(=O)(=O)c3ccc(Cl)cc3)cccc2C(=O)N([C@@H](C)CO)C[C@H]1C 3.77%, CS(=O)(=O)c1sc(C(=O)NC(=S)Nc2ccc(OC(F)(F)F)cc2)c2c1C=CCC2 42.2%, C[C@H](CO)N1C[C@H](C)[C@@H](CN(C)Cc2ccccc2)Oc2ccc(NC(=O)CCCN(C)C)cc2C1=O -0.759%, COc1ccc(NC(=O)Nc2cccc3c2O[C@H](CN(C)C(=O)Nc2cccc4ccccc24)[C@H](C)CN([C@H](C)CO)C3=O)cc1 -19.9%, O=C(Cn1c(=O)n(-c2ccccc2)c(=O)c2cc(-c3ccccc3)sc21)c1cccs1 -31.1%, S=c1nc2c(cnn2-c2ccccc2)c(Nc2ccccc2)[nH]1 -7.49%, C[C@H]1CN([C@@H](C)CO)C(=O)Cc2cc(NC(=O)CCC(F)(F)F)ccc2O[C@H]1CN(C)C(=O)NC1CCCCC1 -30.3%, Cc1ccoc1CC[N+](C)(C)C -11.8%, CC(C)NC(=O)N(C)C[C@@H]1Oc2ccc(NC(=O)C3CCCCC3)cc2CC(=O)N([C@H](C)CO)C[C@@H]1C -27.5%, C[C@H]1CN([C@@H](C)CO)C(=O)Cc2cc(NC(=O)C3CC3)ccc2O[C@H]1CN(C)S(=O)(=O)c1ccc(Cl)cc1 30.4%, C[C@H](CO)N1C[C@H](C)[C@@H](CN(C)S(=O)(=O)c2ccc(Cl)cc2)Oc2ccc(NS(=O)(=O)c3cn(C)cn3)cc2C1=O 25.4%, S=C(NCC1CC1)Nc1ccc(Cl)cc1 -35.4%, COc1ccc(NC(=O)Nc2ccc3c(c2)CC(=O)N([C@@H](C)CO)C[C@@H](C)[C@@H](CN(C)Cc2ccc(C(F)(F)F)cc2)O3)cc1 13.9%, C[C@@H]1CN([C@H](C)CO)C(=O)Cc2cc(NS(C)(=O)=O)ccc2O[C@H]1CN(C)S(=O)(=O)c1ccccc1 -3.98%, COc1ccc(NC(=O)Nc2cccc3c2O[C@H](CN(C)Cc2ccc(Cl)c(Cl)c2)[C@H](C)CN([C@@H](C)CO)C3=O)cc1 51.9%, C[C@H]1CN([C@@H](C)CO)C(=O)Cc2cc(N(C)C)ccc2O[C@@H]1CN(C)Cc1ccc(-c2ccccc2)cc1 33.2%, COc1ccc(S(=O)(=O)Nc2ccc3c(c2)CC(=O)N([C@H](C)CO)C[C@@H](C)[C@@H](CN(C)S(=O)(=O)c2ccc(F)cc2)O3)cc1 -24.3%, CC(C)NC(=O)Nc1ccc2c(c1)C(=O)N([C@@H](C)CO)C[C@@H](C)[C@H](CN(C)Cc1ccc(C(=O)O)cc1)O2 -19.8%, CCN(c1ccccc1)S(=O)(=O)c1ccc(C)cc1 -25.3%, COc1ccc(S(=O)(=O)N(C)C[C@H]2Oc3ccc(NC(=O)C4CC4)cc3CC(=O)N([C@@H](C)CO)C[C@@H]2C)cc1 -32.4%, Cc1ccc(S(=O)(=O)Nc2ccc3c(c2)C(=O)N([C@H](C)CO)C[C@@H](C)[C@H](CN(C)Cc2ccccc2)O3)cc1 15.5%, O=c1c2ccccc2c(-c2ccccc2)nn1Cc1ccccc1 9.85%, CCOc1cc(/C=C2\SCOC2=O)ccc1O -11.1%, Oc1ccc(-n2cccc2)cc1 30.8%, C[C@H]1CN([C@@H](C)CO)C(=O)Cc2cc(NS(=O)(=O)c3cn(C)cn3)ccc2O[C@H]1CN(C)C(=O)Nc1ccc(F)cc1 6.67%, COc1ccc(NC(=O)Nc2cccc3c2O[C@@H](CN(C)S(=O)(=O)c2ccc(C)cc2)[C@H](C)CN([C@@H](C)CO)C3=O)cc1 26%, C[C@H]1CN([C@@H](C)CO)C(=O)c2cccc(NC(=O)c3ccncc3)c2O[C@H]1CN(C)C -21.4%, Cc1ccc(S(=O)(=O)Nc2cccc3c2O[C@H](CN(C)S(=O)(=O)c2cn(C)cn2)[C@H](C)CN([C@H](C)CO)C3=O)cc1 21.4%, Cc1ccc(S(=O)(=O)Nc2ccc3c(c2)C(=O)N([C@H](C)CO)C[C@H](C)[C@H](CN(C)S(=O)(=O)c2ccc(F)cc2)OCCCC[C@@H](C)O3)cc1 -17.8%

inhibition, active:
C[C@H]1CN([C@@H](C)CO)C(=O)Cc2cc(NS(C)(=O)=O)ccc2O[C@@H]1CN(C)CC1CC1 70.7%, COc1c2c(cc3occ(-c4ccc5c(c4)OCO5)c(=O)c13)OC(C)(C)C=C2 79.6%, Cc1ccc2nc(Nc3ccccc3)cc(C)c2c1 72.3%
